# Test results published in PubChem BioAssay AID1159580 (chemical genetic matrix, 2015).
# About 2,000 (36%) of roughly 5,500 compounds were called active. Roughly 18% stayed inconclusive and do not appear here. Some of the results follow. Values without a mark were called inactive. No stated cut-off is given here; in the data, active means normalized growth mostly below about 0.91 (no sharp cut-off); inconclusive means no clear call, values can overlap the other calls; inactive means mostly above about 0.92.
# Assay: chemical genetic growth profiling, strain panel (AID 1159580);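 further: tested at 20 µM; growth read once vehicle control cultures reached saturation at 30 °C; 1 = growth at the plate median or of vehicle wells; lower values mean less growth of the strain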
# Settings: S. cerevisiae deletion strains, growth OD
smiles,measurement,setting,value
C[C@H]1C[C@@H](O)[C@]2(O)[C@@]13CC(=O)OC[C@@]2(C)[C@](C)(O)C(=O)C3,normalized growth,"locus YAL021C, strain ccr4, hits give low values",1.02
same,normalized growth,"locus YAL026C, strain drs2, hits give low values",1.04
same,normalized growth,"locus YAL030W, strain snc1, hits give low values",1.02
same,normalized growth,"locus YBL061C, strain skt5, hits give low values",1.02
same,normalized growth,"locus YBR009C, strain hhf1, hits give low values",1.02
same,normalized growth,"locus YBR023C, strain chs3, hits give low values",1.03
same,normalized growth,"locus YBR171W, strain sec66, hits give low values",1.03
same,normalized growth,"locus YBR231C, strain swc5, hits give low values",1.03
same,normalized growth,"locus YBR279W, strain paf1, hits give low values",1.03
same,normalized growth,"locus YCL011C, strain gbp2, hits give low values",1.02
same,normalized growth,"locus YCL016C, strain dcc1, hits give low values",1.02
same,normalized growth,"locus YCL061C, strain MRC1, hits give low values",1.02
same,normalized growth,"locus YCL069W, strain vba3, hits give low values",1.02
same,normalized growth,"locus YCR088W, strain abp1, hits give low values",1.02
same,normalized growth,"locus YDL005C, strain med2, hits give low values",1.03
same,normalized growth,"locus YDL040C, strain nat1, hits give low values",1.02
same,normalized growth,"locus YDR001C, strain nth1, hits give low values",1.02
same,normalized growth,"locus YDR069C, strain doa4, hits give low values",1.04
same,normalized growth,"locus YDR137W, strain rgp1, hits give low values",1.03
same,normalized growth,"locus YDR159W, strain sac3, hits give low values",1.05
same,normalized growth,"locus YDR195W, strain ref2",1.02
same,normalized growth,"locus YDR297W, strain sur2, hits give low values",1.03
same,normalized growth,"locus YDR334W, strain swr1, hits give low values",1.03
same,normalized growth,"locus YDR335W, strain msn5, hits give low values",1.03
same,normalized growth,"locus YDR392W, strain spt3, hits give low values",0.974
same,normalized growth,"locus YEL003W, strain gim4, hits give low values",1.04
same,normalized growth,"locus YEL037C, strain rad23, hits give low values",1.03
same,normalized growth,"locus YEL061C, strain CIN8 (second series), hits give low values",1.03
same,normalized growth,"locus YER015W, strain faa2, hits give low values",1.02
same,normalized growth,"locus YER016W, strain bim1, hits give low values",1.02
same,normalized growth,"locus YER111C, strain swi4, hits give low values",1.04
same,normalized growth,"locus YER155C, strain BEM2 (second series), hits give low values",1.05
same,normalized growth,"locus YFR010W, strain ubp6, hits give low values",1.03
same,normalized growth,"locus YGL167C, strain pmr1, hits give low values",1.02
same,normalized growth,"locus YGL173C, strain kem1, hits give low values",1.02
same,normalized growth,"locus YGL227W, strain vid30, hits give low values",1.03
same,normalized growth,"locus YGL240W, strain doc1, hits give low values",1.02
same,normalized growth,"locus YGL253W, strain hxk2, hits give low values",1.03
same,normalized growth,"locus YHR013C, strain ard1, hits give low values",1.04
same,normalized growth,"locus YHR027C, strain rpn1, hits give low values",1.02
same,normalized growth,"locus YHR030C, strain SLT2, hits give low values",1.08
same,normalized growth,"locus YHR079C, strain IRE1, hits give low values",1.05
same,normalized growth,"locus YHR142W, strain chs7, hits give low values",1.04
same,normalized growth,"locus YJL092W, strain hpr5, hits give low values",1.03
same,normalized growth,"locus YJL095W, strain BCK1 (second series), hits give low values",1.03
same,normalized growth,"locus YJL095W, strain BCK1, hits give low values",1.05
same,normalized growth,"locus YJL115W, strain asf1, hits give low values",1.05
same,normalized growth,"locus YJL129C, strain trk1, hits give low values",1.06
same,normalized growth,"locus YJL154C, strain vps35, hits give low values",1.01
same,normalized growth,"locus YJL164C, strain tpk1, hits give low values",1.02
same,normalized growth,"locus YJL166W, strain qcr8, hits give low values",1.02
same,normalized growth,"locus YJL187C, strain SWE1, hits give low values",1.02
same,normalized growth,"locus YJR066W, strain TOR1, hits give low values",0.995
same,normalized growth,"locus YKL160W, strain elf1, hits give low values",1.02
same,normalized growth,"locus YKR026C, strain gcn3, hits give low values",1
same,normalized growth,"locus YKR091W, strain srl3, hits give low values",1.02
same,normalized growth,"locus YLL001W, strain dnm1, hits give low values",1.02
same,normalized growth,"locus YLL026W, hits give low values",1.03
same,normalized growth,"locus YLL041C, strain sdh2, hits give low values",1.02
same,normalized growth,"locus YLR027C, strain aat2, hits give low values",1.02
same,normalized growth,"locus YLR113W, strain HOG1, hits give low values",1.07
same,normalized growth,"locus YLR221C, strain rsa3, hits give low values",1.03
same,normalized growth,"locus YLR258W, strain gsy2, hits give low values",1.02
same,normalized growth,"locus YLR262C, strain YPT6 (second series), hits give low values",1.03
same,normalized growth,"locus YLR320W, strain mms22, hits give low values",1.03
same,normalized growth,"locus YLR342W, strain FKS1, hits give low values",1.03
same,normalized growth,"locus YLR357W, strain rsc2, hits give low values",1.07
same,normalized growth,"locus YLR370C, strain arc18, hits give low values",1.02
same,normalized growth,"locus YLR384C, strain iki3, hits give low values",1.02
same,normalized growth,"locus YML120C, strain ndi1, hits give low values",1.01
same,normalized growth,"locus YMR058W, strain fet3, hits give low values",1.03
same,normalized growth,"locus YMR125W, strain sto1, hits give low values",1.05
same,normalized growth,"locus YMR129W, hits give low values",1.02
same,normalized growth,"locus YMR205C, strain PFK2, hits give low values",1.04
same,normalized growth,"locus YMR231W, strain pep5, hits give low values",1.03
same,normalized growth,"locus YNL071W, strain lat1, hits give low values",1.03
same,normalized growth,"locus YNL183C, strain NPR1, hits give low values",0.984
same,normalized growth,"locus YNL209W, strain ssb2, hits give low values",1.02
same,normalized growth,"locus YNL248C, strain rpa49, hits give low values",1.03
same,normalized growth,"locus YNL322C, strain KRE1 (second series), hits give low values",1.02
same,normalized growth,"locus YNR049C, strain mso1, hits give low values",1.03
same,normalized growth,"locus YOR001W, strain rrp6, hits give low values",1.03
same,normalized growth,"locus YOR070C, strain gyp1, hits give low values",1.02
same,normalized growth,"locus YOR080W, strain dia2, hits give low values",1.03
same,normalized growth,"locus YOR083W, strain WHI5, hits give low values",1.01
same,normalized growth,"locus YOR106W, strain vam3, hits give low values",1.02
same,normalized growth,"locus YOR231W, strain MKK1, hits give low values",1.06
same,normalized growth,"locus YOR265W, strain rbl2, hits give low values",1.02
same,normalized growth,"locus YOR270C, strain vph1, hits give low values",1.09
same,normalized growth,"locus YOR290C, strain snf2, hits give low values",0.993
same,normalized growth,"locus YPL051W, strain arl3, hits give low values",1.02
same,normalized growth,"locus YPL078C, strain atp4, hits give low values",1.03
same,normalized growth,"locus YPL106C, strain sse1, hits give low values",1.02
same,normalized growth,"locus YPL240C, strain hsp82, hits give low values",1.03
same,normalized growth,"locus YPL256C, strain CLN2, hits give low values",1.05
Cc1nc(-c2ccc(-c3ccc(C(=O)N4CCc5cc6c(cc54)C4(CCN(C)CC4)CO6)cc3)c(C)c2)no1,normalized growth,"locus YAL040C, strain CLN3, hits give low values",0.967
same,normalized growth,"locus YCL061C, strain MRC1 (second series), hits give low values",0.902 (active)
same,normalized growth,"locus YDR363W, strain ESC2, hits give low values",0.991
same,normalized growth,"locus YER002W, strain NOP16, hits give low values",0.991
same,normalized growth,"locus YJR075W, strain HOC1, hits give low values",0.898 (active)
same,normalized growth,"locus YMR263W, strain SAP30, hits give low values",1
same,normalized growth,"locus YNL175C, strain NOP13, hits give low values",0.964
same,normalized growth,"locus YNL197C, strain WHI3, hits give low values",0.989
same,normalized growth,"locus YNL224C, strain SQS1, hits give low values",0.961
same,normalized growth,"locus YNL322C, strain KRE1, hits give low values",0.64 (active)
same,normalized growth,"locus YOR083W, strain WHI5 (second series), hits give low values",0.677 (active)
same,normalized growth,"locus YPL055C, strain LGE1, hits give low values",1.04
same,normalized growth,"locus YPL241C, strain CIN2, hits give low values",0.907 (active)
